Test results taken from PubChem BioAssay (EPA / NIEHS).
Activity calls are given as the source filed them. The calls were made as follows: active = hit-call score of the fitted dose curve at least 0.9, where 1 is the maximum; inactive = score below 0.9.

Assay: ATG_EGR_CIS: Attagene CIS-FACTORIAL HepG2 Assay for human Early Growth Response 1 (EGR1) (AID 2282938)
Details: HepG2 Attagene CIS-FACTORIAL EGR reporter mRNA; actives raise or lower the signal
Outline: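 Transient transfection of human HepG2 with multiple cis-regulated reporter units, chemical exposure 24 h, total RNA isolated. Reverse transcription, PCR, fluorescent labelling and capillary electrophoresis quantify reporter transcripts; activity fitted bidirectionally against DMSO.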

Row | SMILES | outcome | AC50
1 | c1ccc2c(c1)CCCC2 | inactive | –
2 | CCOC(=O)C1OC1(C)c1ccccc1 (centres undefined) | inactive | –
3 | [Cl][Sb]([Cl])[Cl] | – | 140 µM (active)
4 | COc1ncc(F)c2nc(S(=O)(=O)Nc3c(F)cccc3F)nn12 | inactive | –
5 | CC(C)[C@@H](C(=O)O[C@@H](C#N)c1cccc(Oc2ccccc2)c1)c1ccc(Cl)cc1 | inactive | –
6 | C[C@]12CC[C@H]3[C@@H](CC[C@@]45O[C@@H]4C(O)=C(C#N)C[C@]35C)[C@@H]1CC[C@@H]2O | – | 63.3 µM (active)
7 | O=[N+]([O-])c1cc([N+](=O)[O-])c2ccccc2c1 | inactive | –
8 | O=C(O)C(Br)Br | inactive | –
9 | C=CC(=O)OCCO | – | 116 µM (active)
10 | CCCCCCCCCCCCCCCC[N+](C)(C)C | inactive | –

Assay: ATG_M_19_CIS: Attagene CIS-FACTORIAL HepG2 Assay for M19 Transcription Factor (Internal Marker) (AID 2282939)
Details: HepG2 Attagene CIS-FACTORIAL M19 internal marker reporter; actives raise or lower the signal
Outline: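 Background-control endpoint from a multiplexed HepG2 reporter panel. Cells carrying cis-regulated reporter constructs are treated 24 h, then reporter transcripts are amplified, fluorescently labelled and sized by capillary electrophoresis. DMSO defines baseline.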

Row | SMILES | outcome | AC50
11 | CCCCCCCCCCCC#N | inactive | –
12 | O=C(NC(=O)c1c(F)cccc1F)Nc1ccc(Oc2ccc(C(F)(F)F)cc2Cl)cc1F | inactive | –
13 | CC1CCCC1.[C-]#[O+].[C-]#[O+].[C-]#[O+].[Mn] | inactive | –
14 | CCCCNP(N)(N)=S | inactive | –
15 | CC(=O)C=Cc1ccccc1 | inactive | –
16 | CCC(=O)c1ccc(Cl)cc1 | inactive | –
17 | Nc1ccccc1C(=O)Oc1ccc2ccccc2c1 | – | 166 µM (active)
18 | CC(C)CCCCCCCOC(=O)c1ccccc1C(=O)OCCCCCCCC(C)C | inactive | –
19 | N#CCNCC#N | inactive | –
20 | CN(C)N | inactive | –
21 | CN1C[C@H](C(=O)N[C@]2(C)O[C@@]3(O)[C@@H]4CCCN4C(=O)[C@H](Cc4ccccc4)N3C2=O)C=C2c3cccc4[nH]cc(c34)C[C@H]21 | inactive | –
22 | O=C(O)CCl | inactive | –
23 | CC(O)CN(CC(C)O)CC(C)O (centres undefined) | inactive | –
24 | Nc1cc(Cl)cc(Cl)c1 | inactive | –
25 | O=[N+]([O-])c1ccc(Cl)cc1 | inactive | –
26 | C=CCO | inactive | –
27 | COC(=O)COc1ccc(Cl)cc1Cl | inactive | –
28 | [CH3][Sn]([Cl])([Cl])[Cl] | inactive | –
29 | CC(=O)c1cc2c(cc1C)C(C)(C)C(C)CC2(C)C (centres undefined) | – | 128 µM (active)
30 | COc1ncc(F)c2nc(S(=O)(=O)Nc3c(F)cccc3F)nn12 | inactive | –
31 | CC(C)[C@@H](C(=O)O[C@@H](C#N)c1cccc(Oc2ccccc2)c1)c1ccc(Cl)cc1 | inactive | –
32 | C[C@]12CC[C@H]3[C@@H](CC[C@@]45O[C@@H]4C(O)=C(C#N)C[C@]35C)[C@@H]1CC[C@@H]2O | inactive | –
33 | O=C(O)C(Br)Br | inactive | –
34 | C=CC(=O)OCCO | inactive | –
